# Data taken from PubChem BioAssay (EPA / NIEHS).
# Inconclusive results are not listed. More than one record can exist for a structure, and the calls need not agree. Activity calls are given as the source filed them. Rule for the calls, unless noted: active = hit-call score of the fitted dose curve at least 0.9, where 1 is the maximum; inactive = score below 0.9.
# How the values were obtained:
# [1] = target: human RAR-related Orphan Receptor beta (RORb), RORB (gene 6096) (UniProt Q92753); test: ATG_RORb_TRANS: Attagene TRANS-FACTORIAL HepG2 Assay for human RAR-related Orphan Receptor beta (RORb) (AID 2283010; active = hit-call score of the fitted dose curve at least 0.9, where 1 is the maximum;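 for AC50: potency for increased reporter mRNA meaning activation of RORb-Gal4 chimera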)
# In short: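 Multiplexed transcription-factor reporter assay: HepG2 cells transiently carrying NR-Gal4/GAL4-UAS constructs, 24 h treatment, mRNA quantified by RT-PCR plus capillary electrophoresis fluorescence; activity scored as induction over DMSO.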
# [2] = target: Retinoic acid receptor RXR-alpha (Homo sapiens) (UniProt P19793); test: ATG_RXRa_TRANS: Attagene TRANS-FACTORIAL HepG2 Assay for human Retinoid X Receptor alpha (RXRa) (AID 2283012; active = hit-call score of the fitted dose curve at least 0.9, where 1 is the maximum)
# In short: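 Chimeric NR-GAL4 trans-activation in HepG2, 24 h treatment; reporter transcripts quantified by fluorescence on capillary electrophoresis, analysed for upward change from DMSO.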
# [3] = target: human Retinoid X Receptor beta (RXRb), RXRB (gene 6257) (UniProt P28702); test: ATG_RXRb_TRANS: Attagene TRANS-FACTORIAL HepG2 Assay for human Retinoid X Receptor beta (RXRb) (AID 2283013; active = hit-call score of the fitted dose curve at least 0.9, where 1 is the maximum)
# In short: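 After a 24 h incubation with test chemical, transfected HepG2 cells carrying NR-Gal4 fusions and GAL4-UAS reporter transcription units yield RNA whose reporter cDNA is FAM-labelled, HpaI-cut and sized by capillary electrophoresis; increases over DMSO are scored.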
# [4] = read-out: E-selectin (Homo sapiens) (UniProt P16581); test: BSK_3C_Eselectin: BioMAP Diversity Plus: 3C Assay for Eselectin Biomarker Activity (AID 2283015); conditions: primary human endothelial cells (HUVEC); actives raise or lower the signal;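 for outcome: cell surface E-selectin protein quantified by ELISA 24 h after dosing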
# In short: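 Primary human umbilical vein endothelial cells (3C system), read 24 h after compound addition; E-selectin measured by ELISA. Bidirectional curve fitting against DMSO baseline; cytotoxicity by parallel SRB total-protein staining.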
# [5] = read-out: Interleukin-1 alpha (IL1a), IL1A (gene 3552); test: BSK_BE3C_IL1a: BioMAP Diversity Plus: BE3C Assay for Interleukin-1 alpha (IL1a) Biomarker Activity (AID 2283016); conditions: primary human bronchial epithelial cells; actives raise or lower the signal
# In short: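 Measured in human lung primary bronchial epithelial cells: IL-1a by ELISA at 24 h after dosing, with bidirectional fitting against DMSO.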
# [6] = read-out: Monocyte Chemoattractant Protein-1 (MCP1), CCL2 (gene 6347); test: BSK_3C_MCP1: BioMAP Diversity Plus: 3C Assay for Monocyte Chemoattractant Protein-1 (MCP1) Biomarker Activity (AID 2283017); conditions: primary human endothelial cells (HUVEC); actives raise or lower the signal
# In short: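 Human umbilical vein endothelial cells (3C system) exposed to chemicals for 24 h; MCP-1 quantified by ELISA against the DMSO baseline with bidirectional fitting, and parallel SRB staining used to assess cytotoxicity.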
# [7] = read-out: Monocyte Chemoattractant Protein-1 (MCP1), CCL2 (gene 6347); test: BSK_4H_MCP1: BioMAP Diversity Plus: 4H Assay for Monocyte Chemoattractant Protein-1 (MCP1) Biomarker Activity (AID 2283018); conditions: primary human endothelial cells (HUVEC); actives raise or lower the signal
# In short: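 Primary human umbilical vein endothelium is exposed to chemical for 24 h before MCP-1 is assayed by ELISA. Concentration-response fitted bidirectionally relative to DMSO.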
# [8] = read-out: Human Leukocyte Antigen - DR isotype (HLADR), HLA-DRA (gene 3122); test: BSK_3C_HLADR: BioMAP Diversity Plus: 3C Assay for Human Leukocyte Antigen - DR isotype (HLADR) Biomarker Activity (AID 2283019); conditions: primary human endothelial cells (HUVEC); actives raise or lower the signal;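 for outcome: ELISA of cell-surface HLA-DR on HUVEC 24 h after dosing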
# In short: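 HUVEC monoculture, HLA-DR measured by ELISA 24 h after chemical dosing. Fitted bidirectionally against DMSO baseline; parallel SRB staining assessed cytotoxicity, with 3C proliferation read by SRB at 48 h.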
# [9] = target: human RAR-related Orphan Receptor gamma (RORg), RORC (gene 6097) (UniProt P51449); test: ATG_RORg_TRANS: Attagene TRANS-FACTORIAL HepG2 Assay for human RAR-related Orphan Receptor gamma (RORg) (AID 2283011; active = hit-call score of the fitted dose curve at least 0.9, where 1 is the maximum;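 for AC50: potency for induction of reporter transcripts above DMSO so activators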)
# In short: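 HepG2 cells transiently transfected with GAL4-UAS reporter units and chimeric RORg-Gal4 construct; after 24 h chemical exposure, reporter mRNA measured by RT-PCR with fluorescent capillary electrophoresis, gain of signal fitted against DMSO.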
# [10] = target: human Thyroid Receptor alpha (THRa1), THRA (gene 7067) (UniProt P10827); test: ATG_THRa1_TRANS: Attagene TRANS-FACTORIAL HepG2 Assay for human Thyroid Receptor alpha (THRa1) (AID 2283014; active = hit-call score of the fitted dose curve at least 0.9, where 1 is the maximum)
# In short: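 HepG2 cells transiently transfected with chimeric NR-Gal4 and GAL4-UAS reporter units, dosed 24 h. Reporter mRNA quantified by RT-PCR, fluorescent labeling, HpaI digestion and capillary electrophoresis; gain-of-signal fit versus DMSO.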
# human Retinoid X Receptor beta (RXRb), RXRB (gene 6257), sequence (P28702 whole entry, looked up, the tested form may be a part): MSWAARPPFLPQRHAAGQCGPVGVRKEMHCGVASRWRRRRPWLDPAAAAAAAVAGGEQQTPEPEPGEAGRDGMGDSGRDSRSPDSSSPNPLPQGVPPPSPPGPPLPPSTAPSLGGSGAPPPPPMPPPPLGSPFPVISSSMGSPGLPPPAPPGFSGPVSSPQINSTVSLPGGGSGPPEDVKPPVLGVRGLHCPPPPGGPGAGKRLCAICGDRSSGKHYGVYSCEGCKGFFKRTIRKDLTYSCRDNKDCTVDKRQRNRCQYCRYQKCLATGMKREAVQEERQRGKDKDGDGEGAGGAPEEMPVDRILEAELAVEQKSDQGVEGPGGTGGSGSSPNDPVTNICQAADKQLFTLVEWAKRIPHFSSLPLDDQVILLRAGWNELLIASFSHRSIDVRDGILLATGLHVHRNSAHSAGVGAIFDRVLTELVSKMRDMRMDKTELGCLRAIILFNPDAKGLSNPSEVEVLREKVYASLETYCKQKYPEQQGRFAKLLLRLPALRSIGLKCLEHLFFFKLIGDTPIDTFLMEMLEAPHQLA
# human RAR-related Orphan Receptor gamma (RORg), RORC (gene 6097), sequence (P51449 whole entry, looked up, the tested form may be a part): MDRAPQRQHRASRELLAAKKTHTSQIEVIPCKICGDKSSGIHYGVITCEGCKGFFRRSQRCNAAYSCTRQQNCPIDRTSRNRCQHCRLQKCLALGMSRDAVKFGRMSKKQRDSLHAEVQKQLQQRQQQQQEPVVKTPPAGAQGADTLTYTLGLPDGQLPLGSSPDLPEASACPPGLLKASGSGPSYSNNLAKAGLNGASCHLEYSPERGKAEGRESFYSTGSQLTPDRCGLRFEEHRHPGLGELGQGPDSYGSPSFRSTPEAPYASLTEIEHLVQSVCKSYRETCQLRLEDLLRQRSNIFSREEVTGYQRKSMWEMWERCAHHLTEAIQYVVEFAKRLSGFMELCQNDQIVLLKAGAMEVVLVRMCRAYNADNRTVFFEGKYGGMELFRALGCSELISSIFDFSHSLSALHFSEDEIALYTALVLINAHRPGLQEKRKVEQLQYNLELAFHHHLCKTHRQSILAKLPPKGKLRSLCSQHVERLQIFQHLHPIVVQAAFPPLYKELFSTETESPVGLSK
# E-selectin (Homo sapiens), sequence (P16581 whole entry, looked up): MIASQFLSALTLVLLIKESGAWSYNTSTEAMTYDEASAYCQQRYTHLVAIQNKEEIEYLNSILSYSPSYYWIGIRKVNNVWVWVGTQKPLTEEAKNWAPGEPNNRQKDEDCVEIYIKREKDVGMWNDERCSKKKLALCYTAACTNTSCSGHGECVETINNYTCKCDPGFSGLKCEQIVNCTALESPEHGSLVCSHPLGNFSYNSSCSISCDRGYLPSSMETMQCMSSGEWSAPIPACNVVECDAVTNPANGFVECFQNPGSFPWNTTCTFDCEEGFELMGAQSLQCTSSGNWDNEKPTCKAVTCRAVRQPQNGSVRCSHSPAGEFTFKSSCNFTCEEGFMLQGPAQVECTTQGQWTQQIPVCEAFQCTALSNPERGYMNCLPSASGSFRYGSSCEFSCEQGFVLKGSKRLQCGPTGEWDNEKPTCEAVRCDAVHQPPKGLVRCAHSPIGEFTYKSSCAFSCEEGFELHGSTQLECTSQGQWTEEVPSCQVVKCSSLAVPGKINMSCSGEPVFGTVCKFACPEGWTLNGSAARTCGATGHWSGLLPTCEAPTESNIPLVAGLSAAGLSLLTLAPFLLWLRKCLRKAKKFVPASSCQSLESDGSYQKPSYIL
# Retinoic acid receptor RXR-alpha (Homo sapiens), sequence (P19793 whole entry, looked up, the tested form may be a part): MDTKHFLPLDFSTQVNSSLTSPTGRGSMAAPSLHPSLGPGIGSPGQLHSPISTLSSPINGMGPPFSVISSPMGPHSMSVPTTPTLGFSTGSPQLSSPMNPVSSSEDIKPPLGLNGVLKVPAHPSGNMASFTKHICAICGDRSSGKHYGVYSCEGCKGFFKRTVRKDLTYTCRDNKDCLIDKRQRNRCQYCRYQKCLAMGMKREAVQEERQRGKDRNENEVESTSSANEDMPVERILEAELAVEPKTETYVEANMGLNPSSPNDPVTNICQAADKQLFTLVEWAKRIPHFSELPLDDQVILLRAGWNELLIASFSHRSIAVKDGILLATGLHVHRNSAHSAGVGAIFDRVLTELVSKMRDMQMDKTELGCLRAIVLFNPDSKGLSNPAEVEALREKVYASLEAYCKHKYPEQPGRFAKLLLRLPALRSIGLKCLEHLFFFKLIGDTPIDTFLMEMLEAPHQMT
# human RAR-related Orphan Receptor beta (RORb), RORB (gene 6096), sequence (Q92753 whole entry, looked up, the tested form may be a part): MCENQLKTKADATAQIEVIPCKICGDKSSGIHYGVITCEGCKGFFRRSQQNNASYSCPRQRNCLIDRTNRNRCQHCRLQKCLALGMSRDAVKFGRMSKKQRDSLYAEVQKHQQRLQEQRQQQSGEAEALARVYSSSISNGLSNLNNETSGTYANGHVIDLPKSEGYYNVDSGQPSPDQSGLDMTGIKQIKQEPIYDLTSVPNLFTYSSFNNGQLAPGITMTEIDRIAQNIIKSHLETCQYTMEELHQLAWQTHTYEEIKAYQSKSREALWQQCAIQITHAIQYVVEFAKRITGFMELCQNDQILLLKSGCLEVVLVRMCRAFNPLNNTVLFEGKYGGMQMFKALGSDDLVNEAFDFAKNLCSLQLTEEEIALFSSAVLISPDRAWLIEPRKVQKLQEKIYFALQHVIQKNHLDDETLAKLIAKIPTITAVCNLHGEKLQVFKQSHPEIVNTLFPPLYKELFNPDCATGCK
# human Thyroid Receptor alpha (THRa1), THRA (gene 7067), sequence (P10827 whole entry, looked up, the tested form may be a part): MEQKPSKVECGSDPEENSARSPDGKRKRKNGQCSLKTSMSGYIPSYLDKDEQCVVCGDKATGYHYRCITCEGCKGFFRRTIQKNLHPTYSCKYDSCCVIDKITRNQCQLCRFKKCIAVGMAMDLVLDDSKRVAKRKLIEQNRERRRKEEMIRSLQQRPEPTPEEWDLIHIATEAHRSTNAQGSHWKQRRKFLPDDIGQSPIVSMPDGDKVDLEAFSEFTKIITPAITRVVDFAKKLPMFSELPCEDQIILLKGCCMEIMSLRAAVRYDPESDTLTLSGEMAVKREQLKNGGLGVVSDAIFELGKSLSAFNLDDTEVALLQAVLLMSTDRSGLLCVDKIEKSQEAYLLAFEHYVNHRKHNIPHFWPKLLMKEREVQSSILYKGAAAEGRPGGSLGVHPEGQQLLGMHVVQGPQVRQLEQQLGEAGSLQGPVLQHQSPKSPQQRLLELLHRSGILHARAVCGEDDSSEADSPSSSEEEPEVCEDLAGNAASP
SMILES,outcome [1],outcome [2],outcome [3],outcome [4],outcome [5],outcome [6],outcome [7],outcome [8],outcome [9],outcome [10],AC50 [3],AC50 [4],AC50 [8],AC50 [1],AC50 [9],AC50 [5],AC50 [2]
Cc1ccc(S(=O)(=O)NC(=O)NN2CCCCCC2)cc1,inactive,inactive,inactive,inactive,inactive,inactive,inactive,inactive,–,–,–,–,–,–,–,–,–
NCC(F)(F)C(F)(F)C(F)(F)C(F)(F)F,inactive,inactive,inactive,inactive,inactive,inactive,inactive,inactive,inactive,inactive,–,–,–,–,–,–,–
NNC(=O)c1ccncc1,inactive,inactive,–,inactive,inactive,inactive,inactive,inactive,inactive,inactive,–,–,–,–,–,–,–
OCc1c[nH]c2ccccc12,inactive,inactive,inactive,–,inactive,inactive,inactive,–,inactive,inactive,9.59 µM (active),24.6 µM (active),9.29 µM (active),–,–,–,–
COc1cc(C(C)C)c2c(c1)S(=O)(=O)N(COc1cc(=O)n3cccc(OCCN4CCCCC4)c3n1)C2=O,–,inactive,–,–,–,inactive,inactive,–,–,inactive,–,6.54 µM (active),8.31 µM (active),3.53 µM (active),3.78 µM (active),8.48 µM (active),–
FC(F)(F)COC(OCC(F)(F)F)OCC(F)(F)F,inactive,inactive,inactive,inactive,inactive,inactive,inactive,inactive,inactive,–,–,–,–,–,–,–,–
COS(C)(=O)=O,inactive,inactive,inactive,inactive,inactive,inactive,inactive,inactive,inactive,–,–,–,–,–,–,–,–
O=S(=O)(O)c1ccc(N=Nc2c(O)ccc3cc(S(=O)(=O)O)ccc23)cc1,inactive,inactive,inactive,inactive,inactive,inactive,inactive,inactive,–,inactive,–,–,–,–,–,–,–
O=C(O)c1ccc2c(c1)nc(C(=O)NC1CCN(C3CC3)CC1)n2Cc1cc(-c2ccc(Cl)s2)on1,inactive,–,–,inactive,inactive,inactive,inactive,–,inactive,–,–,–,1.6 µM (active),–,–,–,–
CCCCCOC(C)=O,inactive,–,–,inactive,inactive,inactive,inactive,inactive,inactive,inactive,–,–,–,–,–,–,–
FC(F)(F)C(F)(F)C(F)(F)C(F)(F)C(F)(F)C(F)(F)I,inactive,inactive,inactive,inactive,inactive,inactive,inactive,inactive,inactive,–,91.3 µM (active),–,–,–,–,–,–
CCOC(N)=O,inactive,inactive,–,inactive,inactive,inactive,inactive,inactive,inactive,–,–,–,–,–,–,–,–
CCCCCCOC(=O)CC(CC(=O)OCCCCCC)(OC(=O)CCC)C(=O)OCCCCCC,inactive,inactive,–,inactive,inactive,inactive,inactive,inactive,inactive,–,–,–,–,–,–,–,–
C[C@]12C=CC(=O)C=C1CC[C@H]1[C@@H]3C[C@@H](O)[C@](O)(C(=O)CO)[C@@]3(C)C[C@H](O)[C@@]12F,inactive,inactive,inactive,inactive,inactive,inactive,inactive,inactive,inactive,inactive,–,–,–,–,–,–,–
O=C(Cl)C(F)(F)C(F)(F)C(F)(F)C(=O)Cl,inactive,inactive,inactive,inactive,inactive,inactive,inactive,inactive,inactive,–,–,–,–,–,–,–,–
C[C@@H](Oc1ccc(CNC(=O)c2cccnc2Oc2ccc3c(c2)OCO3)c(F)c1)C(=O)O,inactive,inactive,inactive,inactive,inactive,inactive,inactive,inactive,–,inactive,–,–,–,–,–,–,–
C[Si](C)(C)C(F)(F)C(F)(F)C(F)(F)F,inactive,inactive,inactive,inactive,inactive,inactive,inactive,inactive,inactive,inactive,–,–,–,–,–,–,–
O=S(=O)(O)CCC(F)(F)C(F)(F)C(F)(F)C(F)(F)C(F)(F)C(F)(F)F,inactive,–,–,inactive,inactive,inactive,inactive,inactive,inactive,inactive,–,–,–,–,–,–,–
FC(F)C(F)(F)COCC1CO1 (stereo not given),inactive,inactive,–,inactive,inactive,inactive,inactive,inactive,inactive,–,–,–,–,–,–,–,–
